The values below come from PubChem BioAssay.

The nature of test [1]: resazurin metabolic signal in HepG2 cells – cell-based, resazurin fluorescence, 24 h, PK04 Diversity Set, profiling panel (AID 1172). Further: test concentration not given here. The settings on record: HepG2 viability, higher = more signal.
The nature of test [2]: budding yeast growth changes without added modifier – OD600, strain BY4716, 24 h, basal condition, primary screen (AID 1173). To be noted: S. cerevisiae BY4716 growth, OD600, 24 h; higher = more signal, called active from +8 up or from −8 down.
Test [3] in a line: viability profiling in MM1S myeloma cells – cell-based, resazurin fluorescence, basal, 24 h, PK04 Diversity Set, profiling panel (AID 1174). Further: test concentration not given here. The settings on record: higher = more signal, called active from +8 up or from −8 down. Background: The colour change of resazurin is a common sign of viable cells or microbes.
The target in test [4] is Dihydroorotate dehydrogenase (quinone), mitochondrial (Plasmodium falciparum (isolate 3D7)) (UniProt Q08210). Description: inhibition of P. falciparum DHODH – biochemical, C-terminal His tag, absorbance 600 nm, primary screen (AID 1175).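 Further: recombinant parasite enzyme with a five histidine tag at its C terminus; test concentration not given here.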 To be noted: PfDHODH enzyme, DCIP absorbance 600 nm; higher = more signal, called active from +8 up or from −8 down.
The nature of test [5]: inhibition of PAO1 biofilm formation – strain PAO1, LB-PBS medium, absorbance 600 nm, primary screen (AID 1176). Further: test concentration not given here. To be noted: P. aeruginosa PAO1 growth/biofilm, A600, 12 h; higher = more signal.
Test [6] in a line: growth modulation of vineyard yeast isolate – strain RM11-1a, OD600, basal, 24 h, primary screen (AID 1177).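 Further: cultures grown under basal conditions with no added stressor; test concentration not given here.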 The settings on record: S. cerevisiae RM11-1a growth, OD600, 24 h; higher = more signal, called active from +8 up or from −8 down.
Test [7] is described as follows: growth of efflux-deficient E. coli DRC39 – strain DRC39, OD650, 24 h, E. coli filamentation inducers, primary screen (AID 1178).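 Further: growth measured as culture turbidity by optical density at 650 nm; test concentration not given here.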 To be noted: E. coli DRC39 acrAB, higher = more signal, called active from +8 up or from −8 down.
A short description of test [8]: growth of efflux-deficient E. coli DRC39 – strain DRC39, OD650, 48 h, E. coli filamentation inducers, primary screen (AID 1179).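 Further: screen aims at cell division blockers that make cells filament.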 To be noted: E. coli DRC39 delta-acrAB growth, higher = more signal, called active from +8 up or from −8 down.
A short description of test [9]: viability profiling in RPMI8226 myeloma cells – cell-based, resazurin fluorescence, basal, 24 h, PK04 Diversity Set, profiling panel (AID 1180).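 Further: RPMI8826 multiple myeloma cell line at 5000 cells per well; test concentration not given here.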 To be noted: higher = more signal.
The target in test [10] is E3 ubiquitin-protein ligase XIAP (Homo sapiens) (UniProt P98170). Briefly: small molecules binding XIAP protein – biophysical, small-molecule microarray, fluorescence 635 nm, primary screen (AID 1181).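 Further: score merges 667 nm emission and signal to noise over triplicate slides.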 To be noted: higher = more signal.

Active and inactive are the calls of the source. Unless noted, how the calls were made is not given here.

Sequence of E3 ubiquitin-protein ligase XIAP (Homo sapiens) (P98170 whole entry, looked up): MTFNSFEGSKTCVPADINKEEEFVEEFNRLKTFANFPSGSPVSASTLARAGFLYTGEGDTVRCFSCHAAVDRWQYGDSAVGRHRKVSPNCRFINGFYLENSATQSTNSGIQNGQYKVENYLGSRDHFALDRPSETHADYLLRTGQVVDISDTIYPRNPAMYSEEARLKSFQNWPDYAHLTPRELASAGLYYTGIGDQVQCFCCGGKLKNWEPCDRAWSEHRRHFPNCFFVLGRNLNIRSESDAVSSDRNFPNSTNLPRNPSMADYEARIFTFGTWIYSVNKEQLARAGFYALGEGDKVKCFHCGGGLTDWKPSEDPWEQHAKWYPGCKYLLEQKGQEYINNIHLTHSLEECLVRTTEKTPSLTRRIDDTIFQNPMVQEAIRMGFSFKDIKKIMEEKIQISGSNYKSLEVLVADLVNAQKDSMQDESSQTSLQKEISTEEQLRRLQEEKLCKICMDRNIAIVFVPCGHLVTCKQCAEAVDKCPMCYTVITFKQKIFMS
Sequence of Dihydroorotate dehydrogenase (quinone), mitochondrial (Plasmodium falciparum (isolate 3D7)) (Q08210 whole entry, looked up): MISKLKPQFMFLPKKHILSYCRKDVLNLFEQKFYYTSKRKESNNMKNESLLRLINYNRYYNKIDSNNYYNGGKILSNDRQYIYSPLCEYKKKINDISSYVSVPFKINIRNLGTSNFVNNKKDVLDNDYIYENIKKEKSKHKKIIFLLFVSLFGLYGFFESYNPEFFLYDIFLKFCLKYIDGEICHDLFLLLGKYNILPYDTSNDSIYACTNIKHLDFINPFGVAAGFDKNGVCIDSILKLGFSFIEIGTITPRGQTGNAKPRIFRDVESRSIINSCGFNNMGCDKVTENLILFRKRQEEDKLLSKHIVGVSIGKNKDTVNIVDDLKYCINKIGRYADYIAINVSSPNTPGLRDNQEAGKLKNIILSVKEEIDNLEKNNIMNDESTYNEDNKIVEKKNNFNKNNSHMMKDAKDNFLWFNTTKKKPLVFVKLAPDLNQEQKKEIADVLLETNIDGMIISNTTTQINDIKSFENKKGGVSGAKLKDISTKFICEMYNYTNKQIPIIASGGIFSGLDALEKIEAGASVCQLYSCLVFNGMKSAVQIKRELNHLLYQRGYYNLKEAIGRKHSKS

As for `COC(=O)[C@@]1(Cc2ccccc2)[C@H]2c3cc(C(=O)N4CCCC4)n(CCO)c3C[C@H]2CN1C(=O)c1ccccc1`, the z-score in test [1] is 0.445; in test [2], 0.192 (inactive); in test [3], -0.892 (inactive); in test [5], 0.259 (inactive); in test [6], -0.483 (inactive); in test [7], 0.355 (inactive). In addition, the results for the z-score in [8] and in [9] were 1.05 (inactive) and 0.309, respectively. The composite z-score in [4] was -1.2 (inactive); in test [10], 0.202.

Consider `O=C1C[C@@](C(=O)NCc2ccccc2)(c2ccc([N+](=O)[O-])cc2)[C@@H](c2ccc(CO)cc2I)N1C1CCCCC1`, for which the z-score was -0.327 in test [1]; 0.432 (inactive) in [2]; 0.566 (inactive) in test [3]; -0.301 (inactive) in [5]; 1.88 (inactive) in [6]; 0.445 (inactive) in [7]. For the same compound, the z-score in test [8] was -0.0118 (inactive); in test [9] it was 0.787. Further, the composite z-score in [4] is 0.634 (inactive); in [10], -0.115.

On to `CCCCC(CC)C(O)C1C=CC2C(=O)NC(=O)C2N1Nc1ccccn1` (stereo not given), for which the z-score was -1.39 in test [1]; 0.332 (inactive) in [2]; -1.51 (inactive) in test [3]; 1.2 (inactive) in test [5]; 0.852 (inactive) in test [6]; -0.486 (inactive) in test [7]. Moreover, the z-score in test [8] was -0.112 (inactive); in test [9], -0.675. For the same compound, the composite z-score was 0.56 (inactive) in test [4] and 0.24 in [10].

On to `CC1C=C(CCCO)C=C(C(=O)OCCS(C)(=O)=O)C(C(=O)OCCS(C)(=O)=O)=CN1Cc1cccc(OC(F)(F)F)c1` (stereo not given), for which the z-score is -0.096 in test [1]; -3.46 (inactive) in test [2]; -0.0212 (inactive) in [3]; 0.944 (inactive) in [5]; 0.309 (inactive) in test [6]; 0.736 (inactive) in test [7]. Besides, the z-score was 0.503 (inactive) in test [8] and 0.0364 in test [9]. Moreover, the composite z-score in test [4] is -2.15 (inactive); in test [10], -0.0659.

In the case of `O=C1NC(=O)C2C1C=CC(C(O)CCc1ccccc1)N2Nc1ccccn1` (stereo not given), the z-score in [1] was -0.875; in test [2], 0.725 (inactive); in [3], -0.871 (inactive); in test [5] it was 1.65 (inactive); in test [6] it was -1.07 (inactive); in test [7] it was 0.696 (inactive). The z-score was 1.07 (inactive) in test [8] and -0.717 in test [9]. The results for the composite z-score in test [4] and in test [10] were -0.505 (inactive) and 0.107, respectively.

As to `CN1C(=O)C2C=CC(C(O)c3cccc4ccccc34)N(NC(=O)OC(C)(C)C)C2C1=O` (stereo not given), the z-score in test [1] was -1.12; in test [2], -3.8 (inactive); in [3], -0.776 (inactive); in test [5], 0.378 (inactive); in [6], -0.0808 (inactive); in [7], -0.555 (inactive). Also, the z-score is -0.403 (inactive) in test [8] and -0.693 in test [9]. Further, the figures for the composite z-score in test [4] and in [10] were -0.878 (inactive) and 0.156, respectively.

As for `COC(=O)[C@@]1(Cc2ccc(F)cc2)[C@@H]2[C@@H](CC(=O)[C@H]2CC(=O)C(=O)N2CCCC2)CN1C(=O)c1ccccc1`, the z-score in test [1] was -0.572; in [2], 0.508 (inactive); in [3], -1.78 (inactive); in test [5], 1.03 (inactive); in [6], 0.23 (inactive); in [7], -1.25 (inactive). Also, the z-score in test [8] is -0.212 (inactive); in [9] it was -3.35. Further, the composite z-score in test [4] is -0.238 (inactive); in [10], -0.0553.

In the case of `C[C@H]1ON(c2ccccc2)[C@@H](c2ccccc2)[C@@H]1C(=O)N1C(=O)OC[C@@H]1c1ccccc1`, the z-score in test [1] was 0.565; in [2] it was 0.551 (inactive); in test [3], 0.715 (inactive); in test [5], -0.189 (inactive); in test [6], 1.5 (inactive); in test [7], 0.259 (inactive). Besides, the z-score is -0.0075 (inactive) in [8] and 0.942 in test [9]. Moreover, the composite z-score is -0.199 (inactive) in test [4] and -0.123 in [10].

`COc1ccc([Si](C)(C)[C@H]2[C@H](CCO)O[C@@]3(C(=O)N(Cc4cccc(N5CCOC5=O)c4)c4ccccc43)[C@@H]2C)cc1`: the z-score was -1.55 in [1]; 1.34 (inactive) in test [2]; -4.67 (inactive) in [3]; 2 (inactive) in test [5]; 4.7 (inactive) in test [6]; 0.803 (inactive) in test [7]. The z-score in test [8] is 0.113 (inactive); in [9], -3.21. In addition, the composite z-score in [4] was -0.287 (inactive); in [10], -0.0755.

In the case of `Cc1ccc(C(C)CC(O)C2C=CC3C(=O)N(Cc4ccccc4)C(=O)C3N2n2cnnc2)o1` (stereo not given), the z-score in [1] was -1.13; in [2], -9.36 (active); in [3] it was -0.817 (inactive); in test [5] it was 0.368 (inactive); in [6] it was -1.4 (inactive); in test [7], -1.46 (inactive). The z-score in test [8] is -1.22 (inactive); in [9] it was -0.841. Also, the figures for the composite z-score in [4] and in test [10] were -0.101 (inactive) and 0.263, respectively.
